Where “and” joins values, the source holds several entries; their conditions need not be identical. Equal entries are not always repeated. Calls of active or inactive are those of the source. Rule for the calls: active = hit-call score of the fitted dose curve at least 0.9, where 1 is the maximum; inactive = score below 0.9.

For orientation: AC50 means the concentration giving half of the maximal activity seen.

The experiment in a line: CCTE_Shafer_MEA_acute_synchrony_index: CCTE's Neural Acute Assay for Synchrony, Shafer Lab (AID 2284027).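 Note: fitted for loss of signal so actives lower synchrony relative to DMSO.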 The protocol:
CCTE_Shafer_MEA_acute assay is conducted using Axion Biosystems 48 well microelectrode array (MEA) plates and Maestro recording system. Each well of the MEA plate contains a grid of 16 microelectrodes embedded in the culture surface. Electrically active cells, such as neurons, can be cultured over the electrodes, and electrical activity in these cells can be recorded extracellularly. The spontaneous firing of neurons is captured from each electrode on a microsecond timescale providing both temporally and spatially precise data. […] The CCTE_Shafer_MEA_acute assay uses primary cultures of rat cortical neurons. As these cultures mature over time, neural networks develop functional activity and form cohesive networks in which electrical activity can be highly coordinated. Baseline 40-minute recordings are made on days post-plating 13 or 15, followed by a secondary 40-minute recording after chemical exposure.CCTE_Shafer_MEA_acute_synchrony_index is a component of the CCTE_Shafer_MEA_acute assay. It measures the synchrony of the neural network as a unitless measure between 0 (low synchrony) to 1 (high synchrony) during a recording in a microelectrode array (MEA) using Axion Biosystems Maestro 768 channel amplifier with the AxIS adaptive spike detector. The recordings before and after chemical treatment are used to calculate a percent change in the synchrony index in each well.Data from the assay component CCTE_Shafer_MEA_acute_synchrony_index was analyzed into 1 assay endpoint. This assay endpoint, CCTE_Shafer_MEA_acute_synchrony_index, was analyzed in the negative analysis fitting direction relative to DMSO as the negative control and baseline of activity. Using a type of functional reporter, gain or loss-of-signal activity can be used to understand electrical activity.
Spontaneous activity in the cortical cultures was recorded using an Axion Biosystems Maestro 768 channel amplifier and Axion Integrated Studios (AxIS) v1.8 (or later) software. The amplifier recorded from all channels simultaneously (gain = 1200 x; sampling rate = 12.5 kHz/channel): raw signals were filtered with a Butterworth band-pass filter (300-5000 Hz), which filters out slower local field potentials leaving only fast potentials, i.e., "spikes", arising from extracellular currents associated with action potentials (Pine 2006; Wheeler and Nam 2011). On-line spike detection of filtered signals was conducted with the AxIS adaptive spike detector, using a threshold of 8x the root mean squared (rms) noise on each channel. Any electrodes with rms noise levels greater than 5 uV were grounded (e.g., no data were recorded). Once grounded, an electrode was grounded for the duration of the experiment. All recordings were conducted at 37 C. Wells were deemed usable if on the day of the exposure >/= 10 electrodes were active (defined as >/= 5 spikes/min). On DIV 13 or 15, a minimum of three wells from one cortical culture preparation were treated with each compound (0.03-40 uM). Prior to recording baseline activity, each mwMEA plate was placed in the Maestro at 37 C and allowed to sit for 20 min while firing rates stabilized. Baseline activity (40 min) was recorded before the addition of each compound. An additional 40 min of spontaneous activity was recorded in the presence of each compound. Changes in network parameters relative to baseline were assessed following compound treatment.
Regarding `C=CCC1=C(C)C(OC(=O)C2C(C=C(C)C)C2(C)C)CC1=O` (stereo not drawn), the AC50 was 5.52 µM (active) and 2.93 µM (active).

Consider `CS/C(C)=N/OC(=O)N(C)SN(C)C(=O)O/N=C(\C)SC`, for which the AC50 is 27.8 µM (active).

In the case of `C=CCC1=C(C)[C@@H](OC(=O)[C@@H]2[C@@H](C=C(C)C)C2(C)C)CC1=O`, the AC50 is 27.2 µM (active).

For `COc1ccc(C(c2ccc(OC)cc2)C(Cl)(Cl)Cl)cc1`, the AC50 was 27.4 µM (active).

In the case of `CC(Oc1ccc(Cl)cc1Cl)C(=O)O` (stereo not drawn), the outcome was inactive.

For `CC(C)Oc1cc(-n2nc(C(C)(C)C)oc2=O)c(Cl)cc1Cl`, the outcome was inactive.

Regarding `CC1COC(Cn2cncn2)(c2ccc(Oc3ccc(Cl)cc3)cc2Cl)O1` (stereo not drawn), the AC50 is 11.5 µM (active).

As to `CCCN(CCC)c1c([N+](=O)[O-])cc(S(N)(=O)=O)cc1[N+](=O)[O-]`, the AC50 was 5 µM (active).

For `Cc1c(F)c(F)c(COC(=O)C2C(/C=C(\Cl)C(F)(F)F)C2(C)C)c(F)c1F` (stereo not drawn), the AC50 is 0.433 µM (active).

With `CC(C)(C)c1ccc(CSc2cnn(C(C)(C)C)c(=O)c2Cl)cc1`, the AC50 was 3.24 µM (active).

Consider `COC(=O)C(C)Oc1ccc(Oc2ccc(Cl)cc2Cl)cc1` (stereo not drawn), for which the AC50 is 20 µM (active).

With `N#Cc1nn(-c2c(Cl)cc(C(F)(F)F)cc2Cl)c(N)c1S(=O)C(F)(F)F` (stereo not drawn), the AC50 was 33.4 µM (active) and 23.4 µM (active).

Regarding `COP(N)(=O)SC` (stereo not drawn), the compound was classed as inactive.

`N#CC(CCc1ccc(Cl)cc1)(Cn1cncn1)c1ccccc1` (stereo not drawn): the result was inactive.

As for `CCCC1COC(Cn2cncn2)(c2ccc(Cl)cc2Cl)O1` (stereo not drawn), the AC50 is 17.5 µM (active).

With `COC(=O)N(OC)c1ccccc1COc1ccn(-c2ccc(Cl)cc2)n1`, the AC50 was 1.73 µM (active).

In the case of `Cc1ccc(-c2c(Cl)nc(C#N)n2S(=O)(=O)N(C)C)cc1`, the outcome was inactive.

Consider `C#CCOS(=O)OC1CCCCC1Oc1ccc(C(C)(C)C)cc1` (stereo not drawn), for which the AC50 is 32.5 µM (active).

Turning to `CCCCNC(=O)OCC#CI`, the AC50 is 15.5 µM (active).

Regarding `CNC(=O)ON=CC(C)(C)SC`, the compound was called inactive.

With `OC(c1ccc(Cl)cc1)(c1cncnc1)c1ccccc1Cl` (stereo not drawn), the AC50 was 3.05 µM (active).

In the case of `CCOP(=S)(OCC)SCn1c(=O)oc2cc(Cl)ccc21`, the AC50 is 29.3 µM (active).

On to `Fc1ccc(Oc2ccnc3cc(Cl)cc(Cl)c23)cc1`, for which the outcome was inactive.

As to `O=C(O)c1nc(Cl)ccc1Cl`, the result was inactive.

Consider `CCNc1nc(Cl)nc(NC(C)C)n1`, for which the AC50 was 20 µM (active).

For the compound `COP(=S)(OC)Oc1nc(Cl)c(Cl)cc1Cl`, the outcome was inactive.

Regarding `CON(C)C(=O)Nc1ccc(Cl)c(Cl)c1`, the AC50 is 6.56 µM (active).

Turning to `CO/C=C(/C(=O)OC)c1ccccc1Oc1cc(Oc2ccccc2C#N)ncn1`, the AC50 was 10.7 µM (active).
